Laboratory results reported in PubChem BioAssay (NCATS).
Results filed as inconclusive are left out. The source made the active and inactive calls. Calls come from the whole dose curve; as a rule, active = well fitted inhibition curve with a large enough effect; inconclusive = small, poorly fitted or top-dose-only effect; inactive = no such curve, though single readings can be large or run the other way.

test: Primary qHTS for inhibitors of La Crosse Virus (LACV) - induced cell death in SH-SY5Y cells (AID 1508616); settings: SH-SY5Y LACV cytopathicity rescue, ATP luminescence, 6 d; series mostly up to 4.29 µM; activity change: at the top concentration;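 note: top concentration of the series differs between compounds; 0% = infected DMSO wells and 100% = uninfected DMSO wells; higher means more rescue of cells from virus-induced death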
In short: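 Cytopathicity rescue screen: compounds pinned onto SH-SY5Y cells, which are then infected with LACV (MOI 0.01) and held 6 days at 37C. Percent activity is scaled between infected DMSO control and uninfected DMSO control.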

Row | Compound | activity change
1 | CC(=O)Oc1ccc2c(c1)CC[C@@H]1[C@@H]2CC[C@]2(C)[C@@H](O)CC[C@@H]12 | -8.34% (inactive)
2 | C#C[C@]1(O)CC[C@H]2[C@@H]3CCC4=CC(=O)CC[C@@H]4[C@H]3CC[C@@]21C | 1.76% (inactive)
3 | O=C1c2ccccc2C(=O)C1c1ccccc1 | 6.49% (inactive)
4 | C[C@]12CC[C@H]3[C@@H](CCC4=CC(=O)CC[C@@]43C)[C@@H]1CC[C@@H]2C(=O)CO | 22.9% (inactive)
5 | CCCCOc1ccc(C(=O)CCN2CCCCC2)cc1 | -0.887% (inactive)
6 | COC1=CC(=O)C[C@@H](C)[C@]12Oc1c(Cl)c(OC)cc(OC)c1C2=O | 0.839% (inactive)
7 | CCN(CC)CCNC(=O)COc1ccc(Cl)cc1 | 16.4% (inactive)
8 | CC(=O)OCC(=O)[C@@]12N=C(C)O[C@@H]1C[C@H]1[C@@H]3CCC4=CC(=O)C=C[C@]4(C)[C@H]3[C@@H](O)C[C@@]12C | 3.29% (inactive)
9 | CC(=O)OCC(=O)[C@@]12OC(C)(C)O[C@@H]1C[C@H]1[C@@H]3C[C@H](F)C4=CC(=O)C=C[C@]4(C)[C@@]3(F)[C@@H](O)C[C@@]12C | 31.7% (inactive)
10 | C/C=C/c1ccc(OC)cc1 | 6.92% (inactive)
11 | NC(=O)C(=O)N/N=C/c1ccc([N+](=O)[O-])o1 | -17.4% (inactive)
12 | CC[N+](CC)(CCNC(=O)C(=O)NCC[N+](CC)(CC)Cc1ccccc1Cl)Cc1ccccc1Cl | -5.94% (inactive)
13 | CCCCCCCCCCCCCCCC[N+](C)(C)CC | -30.8% (inactive)
14 | C[C@@H]1C[C@H]2[C@@H]3CCC4=CC(=O)C=C[C@]4(C)[C@@]3(F)[C@@H](O)C[C@]2(C)[C@H]1C(=O)CO | 35.1% (inactive)
15 | O=C(O)CNC(=O)c1ccccc1 | -5.09% (inactive)
16 | C[C@]12C=CC(=O)C=C1[C@@H](F)C[C@@H]1[C@@H]2[C@@H](O)C[C@@]2(C)[C@H]1CC[C@]2(O)C(=O)CO | 35.9% (inactive)
17 | C[C@]12C=CC(=O)C=C1CC[C@@H]1[C@@H]2[C@@H](O)C[C@@]2(C)[C@H]1CC[C@]2(O)C(=O)CO | 8.95% (inactive)
18 | C#C[C@]1(OC(C)=O)CC[C@H]2[C@@H]3CCC4=C[C@@H](OC(C)=O)CC[C@@H]4[C@H]3CC[C@@]21C | 0.683% (inactive)

Row | Compound | activity change
19 | COc1ccc(CCN2CCC(Nc3nc4ccccc4n3Cc3ccc(F)cc3)CC2)cc1 | -20% (inactive)
20 | C[n+]1c2cc(N)ccc2cc2ccc(N)cc21 (tested in a mixture with another compound) | -14.4% (inactive)
21 | COc1cc(-c2ccc(=O)[nH]n2)ccc1OC(F)F | -1.22% (inactive)
22 | CCCCC(=O)O[C@]1(C(=O)CO)CC[C@H]2[C@@H]3CCC4=CC(=O)CC[C@]4(C)[C@H]3[C@@H](O)C[C@@]21C | 19.1% (inactive)
23 | CCOc1ccc(Cc2nccc3cc(OCC)c(OCC)cc23)cc1OCC | 46% (inactive)
24 | CC1=C(C(=O)OC(C)C)C(c2cccc([N+](=O)[O-])c2)C(C(=O)OC2CN(C(c3ccccc3)c3ccccc3)C2)=C(N)N1 (stereo not given) | 16.5% (inactive)
25 | COc1ccc(/C=C/C(=O)c2ccc(OC)cc2OC)cc1 | 7.45% (inactive)
26 | CCN(CC)CCOc1ccc(C(O)(Cc2ccc(Cl)cc2)c2ccc(C)cc2)cc1 (stereo not given) | -10.6% (inactive)
27 | CCCCC1=NC2(CCCC2)C(=O)N1Cc1ccc(-c2ccccc2-c2nn[nH]n2)cc1 | 32% (inactive)
28 | CCCCCCCCCCOCC(O)CN (stereo not given) | -5.63% (inactive)
29 | Cc1ccc(C(=O)C(C)CN2CCCCC2)cc1 (stereo not given) | 17.8% (inactive)
30 | Clc1ccc2c(c1)CCc1cccnc1C2=C1CCNCC1 | -12.9% (inactive)
31 | CCCN1CCCC[C@H]1C(=O)Nc1c(C)cccc1C | -15.3% (inactive)
32 | Oc1cc(O)c2c(c1)O[C@H](c1ccc(O)c(O)c1)[C@H](O)C2 | 4.94% (inactive)
33 | C[C@]12CCC(=O)C=C1CC[C@H]1[C@@H]3CC[C@](O)(C(=O)CO)[C@@]3(C)C[C@H](O)[C@@]12F | 0.494% (inactive)
34 | CCCCOc1ccc(OCCCN2CCOCC2)cc1 | 31.6% (inactive)
35 | COC(=O)CCc1ccc(OCC(O)CNC(C)C)cc1 (stereo not given) | -9.93% (inactive)
